From PubChem BioAssay

What follows are compounds tested on Human papillomavirus type 1a E7 protein (residues 1-88) (assay: HPV1a E7 small-molecule binders, primary screen, biochemical, small-molecule microarray, residues 1-88, 635 nm (AID 1129)). Settings: small-molecule microarray binding, fluorescence 635 nm; higher = more signal.
`COCCCNC(=O)[C@]1(CCC(=O)OC(C)(C)C)N=C(c2ccc(OCCCO)cc2)O[C@@H]1c1ccccc1CN=[N+]=[N-]` gave a composite z-score of 1.26.
In the case of `C=CCNC(=O)[C@@H]1[C@H]2C(=O)O[C@H](c3ccccc3)[C@H](c3ccccc3)N2[C@H](c2ccc(OCCO)cc2)[C@@]12C(=O)Nc1ccc(C#CCC(C(=O)OC)C(=O)OC)cc12`, the composite z-score is reported as 1.2.
`COc1cc2c(cc1OC)CN(C(=O)[C@@H]1[C@H]3C(=O)O[C@H](c4ccccc4)[C@H](c4ccccc4)N3[C@H](c3ccccc3OCCO)[C@@]13C(=O)Nc1ccc(C#CCCO)cc13)CC2` gave a composite z-score of 1.15.
Compound `C=CCC(OC(C)=O)[C@@H]1[C@@H](N(Cc2cc3ccccc3o2)C(=O)c2cccc3ccccc23)c2cc(OCCCO)ccc2N1C(=O)c1ccc(-c2ccccc2)cc1` (some centres undefined) has a composite z-score of 0.0155.
For `COC(=O)[C@@]1(Cc2ccc(F)cc2)[C@H]2c3cc(C(=O)N4CCCC4)n(CCCNc4ncc(C(F)(F)F)cc4Cl)c3C[C@H]2CN1C(=O)c1ccccc1`, the composite z-score was 1.08.
`CC(C)N1C(=O)c2ccccc2[C@](C)(C(=O)NCCN2CCOCC2)[C@@H]1c1ccc(CO)cc1` gave a composite z-score of -0.0941.
Compound `CC(C)C(=C=CC[C@@H](O)c1ccc(OCCO)cc1)C[C@@H](O)c1ccccn1` has a composite z-score of -0.251.
For `CO[C@H]1O[C@H](CO)[C@@H](OC(=O)Nc2ccc(Oc3ccccc3)cc2)[C@H](OC(=O)Nc2ccc3c(c2)OCO3)[C@H]1OC(=O)Nc1ccc2c(c1)OCO2`, the composite z-score was 1.2.
`C=CCOC(=O)[C@H]1[C@@H]2C(=O)O[C@@H](c3ccccc3)[C@@H](c3ccccc3)N2[C@@H](c2ccc(OCCOC(=O)[C@@H]3C[C@@H]4C(=O)N[C@@H](CC(C)C)C(=O)N4[C@@H]3c3ccc(O)cc3)cc2)[C@]12C(=O)Nc1ccccc12` was tested, and the composite z-score was 1.21.
